Assay results as given in the supplement of paper PMC10849652.
About 8,800 targets were measured; listed, in parts, are those with a hit and a random draw of the rest. About 0.5% of all pairs of compound and target were hits. Values without a mark were called inactive.

Assays:
Assay in all cases: log2 fold change, soluble protein after heating vs DMSO (PISA); higher = thermal stabilisation; K562 lysate, 10 uM; active = over 0.2 and 3.5 SD of the protein, either way, in both replicates (recomputed)
[1] = compound: CS(=O)(=O)N1CCN(Cc2cc3nc(-c4cccc5[nH]ncc45)nc(N4CCOCC4)c3s2)CC1 [pictilisib]
Outline: (§1)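 A 30 min treatment with 10 μM compound was applied to crude K562 extract at 1 mg/mL protein in PBS pH 7.4 with 1 mM MgCl2. Heating for 3 min spanned 48°C-58°C, after which aliquots were pooled, adjusted to 0.5% NP-40 at 4°C and spun at 21,000xg for 90 min. TMTpro 16plex LC-MS/MS of the supernatant, with channel sums equalised, gave values recorded as log-two fold change in thermal stability against solvent controls, from duplicates.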

[2] = compound: C[C@@H](Oc1cc(-c2cnn(C3CCNCC3)c2)cnc1N)c1c(Cl)ccc(F)c1Cl [crizotinib]
Outline: as §1

[3] = compound: C[C@H](C1=CC=C(C=C1)C(=O)NC2=C3C=CNC3=NC=C2)N
Outline: as §1

[4] = compound: C[C@H](Nc1ncnc2nc[nH]c12)c1cc2cccc(Cl)c2c(=O)n1-c1ccccc1 [duvelisib]
Outline: as §1

[5] = compound: Cc1cc(Nc2cc(CN3CCOCC3)c3nc(C)c(Cc4ccc(Cl)cc4F)n3n2)n[nH]1 [gandotinib]
Outline: as §1

[6] = compound: Cc1cc(Nc2cc(N3CCN(C)CC3)nc(Sc3ccc(NC(=O)C4CC4)cc3)n2)n[nH]1 [tozasertib]
Outline: as §1

[7] = compound: Cc1ccc(-n2nc(C(C)(C)C)cc2NC(=O)Nc2ccc(OCCN3CCOCC3)c3ccccc23)cc1 [doramapimod]
Outline: as §1

[8] = compound: Cc1ccc(NC(=O)c2ccc(CN3CC[C@H](N(C)C)C3)c(C(F)(F)F)c2)cc1Nc1nccc(-c2cncnc2)n1 [bafetinib]
Outline: as §1

[9] = compound: Cc1cccc(CC(=O)N2CCc3c2ccc(-c2cn(C)c4ncnc(N)c24)c3F)n1
Outline: as §1

[10] = compound: Cc1cn(-c2cc(NC(=O)c3ccc(C)c(Nc4nccc(-c5cccnc5)n4)c3)cc(C(F)(F)F)c2)cn1 [nilotinib]
Outline: as §1

[11] = compound: Cc1nc(Nc2n[nH]c3c2CN(C(=O)N[C@H](CN(C)C)c2ccccc2)C3(C)C)c2sccc2n1
Outline: as §1

[12] = compound: Cc1nc(Nc2ncc(C(=O)Nc3c(C)cccc3Cl)s2)cc(N2CCN(CCO)CC2)n1 [dasatinib]
Outline: as §1

[13] = compound: Cc1ncc(-c2ccnc(Nc3ccc(S(C)(=O)=O)cc3)n2)n1C(C)C
Outline: as §1

[14] = compound: Cn1cc(-c2ccc3c(c2)CCN3C(=O)Cc2cccc(C(F)(F)F)c2)c2c(N)ncnc21
Outline: as §1

[15] = compound: Cn1cc(CNCC2CCN(c3ncc(C(=O)NO)cn3)CC2)c2ccccc21 [quisinostat]
Outline: as §1

[16] = compound: Cn1cncc1[C@@](N)(c1ccc(Cl)cc1)c1ccc2c(c1)c(-c1cccc(Cl)c1)cc(=O)n2C [tipifarnib]
Outline: as §1

[17] = compound: NC(=O)Nc1cc(-c2cccc(F)c2)sc1C(=O)N[C@H]1CCCNC1
Outline: as §1

[18] = compound: NC1(c2ccc(-c3nc4ccn5c(=O)[nH]nc5c4cc3-c3ccccc3)cc2)CCC1
Outline: as §1

[19] = compound: CS(=O)(=O)CCNCc1ccc(-c2ccc3ncnc(Nc4ccc(OCc5cccc(F)c5)c(Cl)c4)c3c2)o1 [lapatinib]
Outline: as §1

[20] = compound: NC(=O)c1cnc(N[C@@H]2CCCC[C@@H]2N)nc1Nc1cccc(-n2nccn2)c1
Outline: as §1

Sequence of UniProt Q9UNH5 (Q9UNH5 whole entry, looked up): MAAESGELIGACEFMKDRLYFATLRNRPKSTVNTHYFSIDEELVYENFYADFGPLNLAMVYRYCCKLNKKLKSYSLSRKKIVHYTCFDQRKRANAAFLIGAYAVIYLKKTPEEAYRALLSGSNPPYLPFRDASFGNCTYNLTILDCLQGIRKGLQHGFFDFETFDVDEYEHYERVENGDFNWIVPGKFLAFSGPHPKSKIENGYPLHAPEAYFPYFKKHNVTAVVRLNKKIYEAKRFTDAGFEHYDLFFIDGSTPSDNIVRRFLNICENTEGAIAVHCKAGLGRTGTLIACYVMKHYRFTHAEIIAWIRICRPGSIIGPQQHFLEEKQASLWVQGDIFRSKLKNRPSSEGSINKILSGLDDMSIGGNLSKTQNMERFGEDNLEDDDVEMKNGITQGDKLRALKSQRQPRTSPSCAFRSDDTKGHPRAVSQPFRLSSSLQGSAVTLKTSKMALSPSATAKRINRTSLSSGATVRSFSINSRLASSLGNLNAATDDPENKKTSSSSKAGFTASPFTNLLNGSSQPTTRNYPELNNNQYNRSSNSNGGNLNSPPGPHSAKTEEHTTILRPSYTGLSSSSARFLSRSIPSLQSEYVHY
Sequence of UniProt Q6ZU80 (Q6ZU80 whole entry, looked up): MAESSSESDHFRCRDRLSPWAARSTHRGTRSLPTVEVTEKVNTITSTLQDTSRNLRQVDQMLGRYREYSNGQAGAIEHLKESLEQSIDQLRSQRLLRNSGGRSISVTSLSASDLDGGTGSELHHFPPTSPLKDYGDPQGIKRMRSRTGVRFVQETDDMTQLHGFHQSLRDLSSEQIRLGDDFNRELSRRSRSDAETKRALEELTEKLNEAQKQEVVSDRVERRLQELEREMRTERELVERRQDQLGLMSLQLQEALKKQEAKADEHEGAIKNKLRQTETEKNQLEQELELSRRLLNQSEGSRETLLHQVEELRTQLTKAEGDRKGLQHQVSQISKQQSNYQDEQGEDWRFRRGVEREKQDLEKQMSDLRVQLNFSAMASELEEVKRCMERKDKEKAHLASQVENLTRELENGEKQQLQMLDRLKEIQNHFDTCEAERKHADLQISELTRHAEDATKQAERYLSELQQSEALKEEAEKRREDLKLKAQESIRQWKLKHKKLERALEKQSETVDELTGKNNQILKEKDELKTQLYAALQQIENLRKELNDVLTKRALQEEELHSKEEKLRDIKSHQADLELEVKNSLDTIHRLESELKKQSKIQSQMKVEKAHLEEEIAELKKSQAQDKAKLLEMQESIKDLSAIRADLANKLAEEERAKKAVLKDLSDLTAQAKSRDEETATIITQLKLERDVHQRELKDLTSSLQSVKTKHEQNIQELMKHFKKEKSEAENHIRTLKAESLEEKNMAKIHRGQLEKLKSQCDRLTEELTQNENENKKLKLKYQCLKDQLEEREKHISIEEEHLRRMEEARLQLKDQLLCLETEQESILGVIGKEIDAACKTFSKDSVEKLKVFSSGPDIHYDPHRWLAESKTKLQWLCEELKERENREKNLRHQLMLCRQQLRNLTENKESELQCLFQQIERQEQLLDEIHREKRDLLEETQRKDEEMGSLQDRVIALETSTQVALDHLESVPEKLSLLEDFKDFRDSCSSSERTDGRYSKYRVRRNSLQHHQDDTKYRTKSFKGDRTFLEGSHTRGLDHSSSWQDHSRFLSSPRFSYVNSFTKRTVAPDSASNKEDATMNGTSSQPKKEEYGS
Sequence of UniProt P30304 (P30304 whole entry, looked up): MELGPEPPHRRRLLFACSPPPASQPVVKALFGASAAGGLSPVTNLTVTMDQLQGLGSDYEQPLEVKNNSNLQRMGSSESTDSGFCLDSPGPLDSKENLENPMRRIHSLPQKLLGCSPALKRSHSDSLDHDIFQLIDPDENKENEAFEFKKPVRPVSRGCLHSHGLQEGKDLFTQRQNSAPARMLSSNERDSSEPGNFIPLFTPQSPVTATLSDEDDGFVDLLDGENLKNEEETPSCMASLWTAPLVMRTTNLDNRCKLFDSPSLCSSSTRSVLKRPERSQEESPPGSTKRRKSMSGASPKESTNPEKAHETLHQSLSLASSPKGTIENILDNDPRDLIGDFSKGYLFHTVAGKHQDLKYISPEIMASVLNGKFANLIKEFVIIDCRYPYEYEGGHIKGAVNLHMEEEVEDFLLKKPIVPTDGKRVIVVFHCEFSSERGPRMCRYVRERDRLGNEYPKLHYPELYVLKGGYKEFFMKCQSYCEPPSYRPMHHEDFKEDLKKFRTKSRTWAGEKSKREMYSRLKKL
Sequence of UniProt Q7Z7K6 (Q7Z7K6 whole entry, looked up): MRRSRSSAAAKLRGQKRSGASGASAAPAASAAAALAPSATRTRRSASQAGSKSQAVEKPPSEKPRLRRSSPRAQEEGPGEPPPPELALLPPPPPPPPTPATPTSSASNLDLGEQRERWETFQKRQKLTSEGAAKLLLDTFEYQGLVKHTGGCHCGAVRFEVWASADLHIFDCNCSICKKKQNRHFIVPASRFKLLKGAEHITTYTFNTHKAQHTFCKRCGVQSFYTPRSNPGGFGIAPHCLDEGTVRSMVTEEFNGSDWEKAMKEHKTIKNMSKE
Sequence of UniProt O94986 (O94986 whole entry, looked up): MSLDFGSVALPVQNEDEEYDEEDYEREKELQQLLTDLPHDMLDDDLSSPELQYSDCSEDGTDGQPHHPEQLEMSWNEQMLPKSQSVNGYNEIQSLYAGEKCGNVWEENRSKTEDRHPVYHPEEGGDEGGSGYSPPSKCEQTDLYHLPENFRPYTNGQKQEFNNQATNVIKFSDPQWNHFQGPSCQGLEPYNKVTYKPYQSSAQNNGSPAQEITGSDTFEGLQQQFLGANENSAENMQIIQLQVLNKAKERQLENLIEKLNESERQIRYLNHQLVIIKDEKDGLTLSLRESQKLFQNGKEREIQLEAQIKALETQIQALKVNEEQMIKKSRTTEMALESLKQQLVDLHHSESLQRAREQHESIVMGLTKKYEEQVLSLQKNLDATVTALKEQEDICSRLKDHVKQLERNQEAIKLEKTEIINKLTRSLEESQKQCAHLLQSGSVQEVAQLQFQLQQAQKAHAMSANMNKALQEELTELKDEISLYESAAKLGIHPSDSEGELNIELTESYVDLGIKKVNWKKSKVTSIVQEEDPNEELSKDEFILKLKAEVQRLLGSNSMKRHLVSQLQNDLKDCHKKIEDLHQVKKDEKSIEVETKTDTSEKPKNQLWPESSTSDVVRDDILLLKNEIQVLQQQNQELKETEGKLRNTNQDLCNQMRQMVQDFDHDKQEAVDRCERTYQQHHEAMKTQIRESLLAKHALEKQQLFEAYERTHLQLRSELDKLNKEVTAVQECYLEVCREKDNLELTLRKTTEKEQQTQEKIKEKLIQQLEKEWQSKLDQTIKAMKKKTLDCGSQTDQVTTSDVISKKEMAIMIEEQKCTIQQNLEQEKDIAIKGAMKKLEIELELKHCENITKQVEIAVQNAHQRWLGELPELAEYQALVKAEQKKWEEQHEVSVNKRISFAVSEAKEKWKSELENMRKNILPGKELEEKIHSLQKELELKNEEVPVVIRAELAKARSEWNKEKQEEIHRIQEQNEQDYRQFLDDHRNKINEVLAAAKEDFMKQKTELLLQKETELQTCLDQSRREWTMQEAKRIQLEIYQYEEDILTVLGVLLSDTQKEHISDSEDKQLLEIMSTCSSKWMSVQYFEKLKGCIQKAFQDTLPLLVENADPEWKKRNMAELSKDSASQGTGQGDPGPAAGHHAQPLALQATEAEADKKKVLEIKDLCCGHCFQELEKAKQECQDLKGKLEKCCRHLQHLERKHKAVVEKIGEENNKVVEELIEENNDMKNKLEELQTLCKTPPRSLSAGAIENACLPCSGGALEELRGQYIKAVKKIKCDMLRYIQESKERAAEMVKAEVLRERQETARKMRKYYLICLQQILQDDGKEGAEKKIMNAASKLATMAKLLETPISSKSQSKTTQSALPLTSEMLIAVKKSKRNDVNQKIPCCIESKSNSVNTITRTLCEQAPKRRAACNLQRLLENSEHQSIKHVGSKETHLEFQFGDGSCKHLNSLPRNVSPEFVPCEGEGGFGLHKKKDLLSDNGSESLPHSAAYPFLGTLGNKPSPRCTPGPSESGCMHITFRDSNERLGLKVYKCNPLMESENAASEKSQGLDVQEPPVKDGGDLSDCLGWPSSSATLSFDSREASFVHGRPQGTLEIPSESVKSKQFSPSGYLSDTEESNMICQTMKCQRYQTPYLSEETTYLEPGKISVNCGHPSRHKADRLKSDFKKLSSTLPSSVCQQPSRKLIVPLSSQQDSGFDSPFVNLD
Sequence of UniProt Q9NQS1 (Q9NQS1 whole entry, looked up): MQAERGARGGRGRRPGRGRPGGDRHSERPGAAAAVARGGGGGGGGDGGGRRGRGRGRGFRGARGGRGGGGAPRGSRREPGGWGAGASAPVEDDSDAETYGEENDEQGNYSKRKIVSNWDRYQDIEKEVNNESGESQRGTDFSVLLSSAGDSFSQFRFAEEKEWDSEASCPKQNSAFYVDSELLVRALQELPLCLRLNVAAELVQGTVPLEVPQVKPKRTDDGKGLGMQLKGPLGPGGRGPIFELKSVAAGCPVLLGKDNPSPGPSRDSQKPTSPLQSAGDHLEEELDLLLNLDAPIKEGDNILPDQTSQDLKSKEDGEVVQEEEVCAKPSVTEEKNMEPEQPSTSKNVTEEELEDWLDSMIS
Sequence of UniProt Q96L58 (Q96L58 whole entry, looked up): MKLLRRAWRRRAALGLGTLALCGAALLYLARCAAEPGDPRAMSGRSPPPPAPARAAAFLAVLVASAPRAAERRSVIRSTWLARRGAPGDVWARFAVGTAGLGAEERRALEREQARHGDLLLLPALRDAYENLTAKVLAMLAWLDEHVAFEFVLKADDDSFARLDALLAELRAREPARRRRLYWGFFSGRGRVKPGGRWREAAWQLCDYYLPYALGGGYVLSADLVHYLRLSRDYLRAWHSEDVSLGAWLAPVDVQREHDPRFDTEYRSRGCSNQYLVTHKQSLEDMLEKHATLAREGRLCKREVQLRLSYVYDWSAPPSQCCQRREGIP

| Target | log2 fold change [1] | log2 fold change [2] | log2 fold change [3] | log2 fold change [4] | log2 fold change [5] | log2 fold change [6] | log2 fold change [7] | log2 fold change [8] | log2 fold change [9] | log2 fold change [10] | log2 fold change [11] | log2 fold change [12] | log2 fold change [13] | log2 fold change [14] | log2 fold change [15] | log2 fold change [16] | log2 fold change [17] | log2 fold change [18] | log2 fold change [19] | log2 fold change [20] |
| --- | --- | --- | --- | --- | --- | --- | --- | --- | --- | --- | --- | --- | --- | --- | --- | --- | --- | --- | --- | --- |
| AVEN (UniProt Q9NQS1) | 0.022 | -0.08 | -0.462 | 0.014 | 0.262 | 0.084 | 0.068 | -0.097 | 0.338 | -0.014 | 0.068 | 0.01 | 0.025 | -0.08 | -0.042 | -0.188 | 0.038 | 0.154 | – | – |
| CDK16 isoform 2 (UniProt Q00536) | – | 0.063 | -0.016 | 0.043 | 0.533 (active) | – | 0.012 | -0.007 | -0.05 | 0.043 | 0.412 | 0.033 | 0.433 (active) | -0.033 | -0.044 | -0.01 | -0.016 | -0.124 | 0.046 | 0.081 |
| ATXN2 (UniProt F8WB06) | – | – | – | 0.187 | – | – | – | – | – | – | – | -0.074 | – | -0.053 | – | – | – | – | – | – |
| BCORL1 isoform 3 (UniProt Q5H9F3) | – | -0.162 | -0.577 (active) | 0.1 | 0.238 | 0.049 | 0.117 | – | 0.475 | – | – | 0.039 | – | -0.09 | 0.035 | – | 0.235 | -0.091 | – | – |
| CD80 (UniProt P33681) | – | -0.007 | 0.395 (active) | 0.104 | -0.086 | 0.088 | -0.008 | – | 0.016 | 0.259 | -0.065 | -0.015 | -0.333 | 0.039 | 0.025 | 0.023 | -0.002 | -0.03 | 0.122 | 0.086 |
| BRAF (UniProt P15056) | -0.025 | -0.099 | -0.086 | 0.015 | 0.014 | -0.013 | – | 0.64 (active) | 0.065 | – | 0.011 | – | -0.043 | 0.002 | -0.173 | -0.006 | 0.018 | – | – | 0.007 |
| CEP128 (UniProt Q6ZU80) | -0.123 | – | -1.2 (active) | -0.022 | 0.331 | 0.027 | – | -0.043 | 0.297 | – | – | -0.168 | – | 0.041 | – | – | – | – | – | – |
| C1orf131 isoform 5 (UniProt Q8NDD1) | – | -0.006 | -0.16 | 0.028 | 0.076 | 0.03 | -0.008 | – | 0.177 | -0.106 | -0.059 | 0.048 | -0.135 | 0.034 | -0.103 | 0.073 | -0.025 | 0.002 | 0.065 | -0.035 |
| ATG4D (UniProt Q86TL0) | -0.054 | -0.031 | – | 0.109 | – | 0.099 | -0.072 | -0.056 | – | – | – | -0.037 | – | -0.57 (active) | -0.085 | – | 0.084 | – | – | – |
| BRAF, A0A2R8Y8E0 | – | – | – | – | – | 0.035 | – | – | – | – | – | – | – | – | – | – | – | – | – | – |
| CEP57L1 (UniProt Q8IYX8) | 0.076 | 0.056 | -0.039 | -0.004 | -0.022 | -0.07 | 0.05 | -0.184 | 0.073 | 0.246 | -0.129 | 0 | -0.014 | 0.34 | -0.101 | -0.015 | 0.041 | 0.031 | – | – |
| CHD9 (UniProt Q3L8U1) | – | 0.055 | 1.37 (active) | 0.106 | -0.111 | – | -0.057 | – | -0.27 | 0.209 | 0.125 | -0.124 | -0.279 | -0.109 | -0.029 | -0.017 | 0 | 0.032 | – | – |
| B3GALT6 (UniProt Q96L58) | -0.047 | -0.123 | – | 0.045 | – | – | 0.1 | -0.066 | – | – | – | -0.148 | – | 0.233 | -0.086 | – | 0.137 | -0.174 | – | – |
| CACUL1 (UniProt Q86Y37) | – | 0.037 | 0.061 | 0.044 | -0.151 | 0.094 | 0.029 | – | 0.08 | – | – | -0.094 | – | 0.157 | 0.025 | – | 0.102 | -0.028 | -0.26 | -0.1 |
| CDC14A isoform 2 (UniProt Q9UNH5) | – | 0.031 | – | – | – | – | 0.108 | – | – | -0.076 | 0.07 | – | -0.001 | – | -0.174 | -0.019 | 0.083 | – | 0.062 | 0.101 |
| CANX (UniProt D6RHJ3) | – | – | – | – | – | – | – | – | – | -0.055 | 0.129 | – | 0.191 | – | – | 0.126 | – | – | -0.017 | -0.103 |
| CEP152 (UniProt O94986) | -0.013 | -0.22 | -0.089 | -0.017 | 0.006 | -0.114 | -0.057 | -0.071 | 0.058 | -0.058 | 0.108 | 0.012 | -0.014 | -0.017 | -0.413 (active) | 0.02 | 0.058 | 0.112 | – | – |
| CDC25A (UniProt P30304) | – | – | – | -0.014 | – | – | 0.114 | – | – | 0.013 | -0.01 | -0.035 | -0.021 | 0.024 | 0.006 | 0.011 | 0.017 | 0.025 | -0.016 | 0.016 |
| CENPV (UniProt Q7Z7K6) | 0.02 | -0.119 | 0.089 | – | -0.193 | 0.094 | -0.149 | -0.163 | -0.36 | 1.5 (active) | -0.184 | – | 0.816 | – | 0.038 | 0.08 | -0.077 | – | – | – |
